Test results: the supplement of paper PMC10338343
± gives the standard deviation.

Tested on: MILI (PIWIL2) piRISC loaded with piRNA #1 (26 nt)
Assay: pre-steady-state target cleavage rate (min^-1); guide: piRNA #1 5'p-UGAGGUAGUAGGUUGUAUAGUAUCCA; MIWI and MILI are mouse PIWI proteins and EfPiwi is from a freshwater sponge; tags in brackets are library labels; higher = faster piRNA-guided slicing of the target
Details: auxiliary factor: 500 nM mouse GTSF1
Procedure, shortened: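 The pre-steady-state cleavage rate was obtained by Cleave-'n-Seq with a burst-and-steady-state fit. A transcribed, DNA-blocked target RNA library (0.1 nM) was mixed with 1 nM active affinity-purified piRISC carrying one synthetic guide, with or without 500 nM GTSF1 partner protein, in HEPES–potassium acetate buffer at 33 °C for 0–8 or 0–960 min. Uncleaved targets were sequenced and normalised to depth and to weakly complementary targets, with three trials pooled and k3 capped at 0.0001 min^-1.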

GGAGACCUAUGAAUACAUCCUACUACCUGA
pre-steady-state target cleavage rate: 0.00353 ± 0.002

GGAGACCUAACUAUACUACCUAGUACCUCA
pre-steady-state target cleavage rate: 0.0154 ± 0.0058

GGAGACCAUACUAAACAACCUAGUACCUCA
pre-steady-state target cleavage rate: 0.0362 ± 0.0083

GGAGACCUAUGAUAACAAGCUACUUCCUCA
pre-steady-state target cleavage rate: 0.00574 ± 0.0027

GGAGACGAUACUAUAAACCUACUACCUCA
pre-steady-state target cleavage rate: 0.0257 ± 0.0077

GGAGACCUUACUAUACAACGUACAACCUCA
pre-steady-state target cleavage rate: 0.0226 ± 0.0031

GGAGACCAUUCUAUACAACCAACUACCUCA
pre-steady-state target cleavage rate: 0.0079 ± 0.0026

GGAGUGGAAACUAUAGAACCUACUACCUCA
pre-steady-state target cleavage rate: 0.204 ± 0.014

GGAGACCUAUGAUAUGACCUACUACCUCA
pre-steady-state target cleavage rate: 0.0053 ± 0.0031

GGAGACCUAUCUAUAGUACCUACUACCUCA
pre-steady-state target cleavage rate: 0.092 ± 0.014

GGAGACCUAUGAUUACAACCUACUACCGCA
pre-steady-state target cleavage rate: 0.00418 ± 0.004

GGAGACCUAUGAUAUGUUCCUCCUACCUCA
pre-steady-state target cleavage rate: < 0.0001

GGAGACCUAAGUAUACAACCUAGUACCUCA
pre-steady-state target cleavage rate: 0.0133 ± 0.0034

GGAGACCUAUGAUAUCAUGGUACUACCUCA
pre-steady-state target cleavage rate: < 0.0001

GGAGACGAUACUAAACAACCUAGUACCUCA
pre-steady-state target cleavage rate: 0.049 ± 0.0087

GGAGACCUAUCUAUUCAACGUACUACCUCA
pre-steady-state target cleavage rate: 0.00945 ± 0.003

GGAGACCUAUGUUUACAACCUACAACCUCA
pre-steady-state target cleavage rate: 0.0131 ± 0.0031

GGAGACCUAUCUAUACGACCUACUACCUCA
pre-steady-state target cleavage rate: 0.0198 ± 0.0044

GGAGACCUUACUAUACUUGCUACUACCUCA
pre-steady-state target cleavage rate: 0.0548 ± 0.0062

GGAGACCUUACAAUACAACCUACAACCUCA
pre-steady-state target cleavage rate: 0.111 ± 0.011

GGAGACCUAUGAUUACAACCUACUGACCUCA
pre-steady-state target cleavage rate: 0.00605 ± 0.0028

GGAGACCUAUGAUAACAACCUACUACCUUA
pre-steady-state target cleavage rate: 0.00415 ± 0.003

GGAGACCUAAGUAUACAACCUACUACGUCA
pre-steady-state target cleavage rate: 0.0129 ± 0.0032

GGAGACCUAUGUAUAGUACCUACUACCUCA
pre-steady-state target cleavage rate: 0.013 ± 0.0027

GGAGACCAUACUAUACAACCUACAUGCUCA
pre-steady-state target cleavage rate: 0.134 ± 0.028

GGAGACCUAUCUAUACUACCUACUACGUCA
pre-steady-state target cleavage rate: 0.0241 ± 0.0069

GGAGACCUAUGAUUACAACCUACUACCUCC [g2:g17:cont:t1C]
pre-steady-state target cleavage rate: 0.00979 ± 0.0034

GGAGACCAUACAAUACAACCUACUACGUCA
pre-steady-state target cleavage rate: 0.0912 ± 0.014

GGAGACCUAUGAGUACAACCUACUACCUCA
pre-steady-state target cleavage rate: 0.00674 ± 0.0022

GGAGACCUAUGAAUACAACCUACUACCCCA
pre-steady-state target cleavage rate: 0.00425 ± 0.0034

GGAGACGAUACAAUUCAACCUACUACCUCA
pre-steady-state target cleavage rate: 0.147 ± 0.01

GGAGACCUAUGAAUACAACCUACUAGCCUCA
pre-steady-state target cleavage rate: 0.00742 ± 0.0038

GGAGACCUAUGAUAUGUACCAACUAGCUCA
pre-steady-state target cleavage rate: < 0.0001

GGAGACCUAUGUAUACAACCUACUCACCUCA
pre-steady-state target cleavage rate: 0.0823 ± 0.015

GGAGACCUAUGAUUACAACCUACCACCUCA
pre-steady-state target cleavage rate: 0.00484 ± 0.0035

GGAGACCUAUGAUUACAAGCUACUACCUCA
pre-steady-state target cleavage rate: 0.0262 ± 0.0067

GGAGACCUAACUAUACUACCUACUAGCUCA
pre-steady-state target cleavage rate: 0.0708 ± 0.021

GGAGACCUAUGUAUACAACCUACUACGCUCA
pre-steady-state target cleavage rate: 0.0944 ± 0.013

GGAGACCUAUCUAUACACCUACUACCUCA
pre-steady-state target cleavage rate: 0.00467 ± 0.0029

GGAGACCUAUGAUAACAUCCUACUACCUCA
pre-steady-state target cleavage rate: 0.00447 ± 0.0023

GGAGACCUAUGUAUUCAUCCUACUACCUCA
pre-steady-state target cleavage rate: 0.0771 ± 0.011

GGAGUGGAUACUAUACAACCAAGUACCUCA
pre-steady-state target cleavage rate: 0.00277 ± 0.0018

GGAGACCUUACUUUACAACCUACUAGCUCA
pre-steady-state target cleavage rate: 0.111 ± 0.02

GGAGACCUAUGAAUACAACCUACUACACUCA
pre-steady-state target cleavage rate: 0.00526 ± 0.0026

GGAGACCUAUCAAUACAACGUACUACCUCA
pre-steady-state target cleavage rate: 0.00874 ± 0.0028

GGAGACCUAUGAAUACAACCUACUACCUUCA
pre-steady-state target cleavage rate: 0.00676 ± 0.0021

GGAGACCUAUGAUAUCCAACCUACUACCUCA
pre-steady-state target cleavage rate: 0.0112 ± 0.0022

GGAGACCUUUCUAAACAACCUACUACCUCA
pre-steady-state target cleavage rate: 0.0629 ± 0.012

GGAGACGAUAGUAUACAACCUACUAGCUCA
pre-steady-state target cleavage rate: 0.0976 ± 0.021

GGAGACCUUAGUAAACAACCUACUACCUCA
pre-steady-state target cleavage rate: 0.0245 ± 0.0059

GGAGACCUUUCUAUACAUCCUACUACCUCA
pre-steady-state target cleavage rate: 0.158 ± 0.013

GGAGACCUAUGUAUAGUUCCUACUACCUCA
pre-steady-state target cleavage rate: 0.00602 ± 0.0021

GGAGACCUAAGAUUACAACCUACUACCUCA
pre-steady-state target cleavage rate: 0.0144 ± 0.0043

GGAGACCUAUGUAUACAACCUAGCUACCUCA
pre-steady-state target cleavage rate: 0.00713 ± 0.0027

GGAGACCUUUCUAUAGAACCUACUACCUCA
pre-steady-state target cleavage rate: 0.0818 ± 0.011

GGAGACCUAUGAAAACAACCUACUAGCUCA
pre-steady-state target cleavage rate: 0.00432 ± 0.0025

GGAGAGGAUACUAUACUACCUACUAGCUCA
pre-steady-state target cleavage rate: 0.0852 ± 0.013

GGAGUGGAUACUAUACAUCGUACUACCUCA
pre-steady-state target cleavage rate: 0.0624 ± 0.0061

GGAGACCUAAGUAUACAACCAACUACCUCA
pre-steady-state target cleavage rate: 0.00465 ± 0.0039

GGAGACCUUACUAUACAACCUACUACCGCA
pre-steady-state target cleavage rate: 0.19 ± 0.022

GGAGACCUAUGAAUACAACAUACUACCUCA
pre-steady-state target cleavage rate: 0.00332 ± 0.0021

GGAGACGAUACUAUAGAACCUACAACCUCA
pre-steady-state target cleavage rate: 0.0115 ± 0.0039

GGAGACCUAUCUAUACAAGCUUCUACCUCA
pre-steady-state target cleavage rate: 0.0321 ± 0.0061

GGAGACCUAUGAAAACAAGCUACUACCUCA
pre-steady-state target cleavage rate: 0.00917 ± 0.0021

GGAGACCUAUGAAAACAACCUACAACCUCA
pre-steady-state target cleavage rate: 0.00529 ± 0.0026

GGAGACGAUACUAUACAACGUACUACCUGA
pre-steady-state target cleavage rate: 0.0157 ± 0.0045
